# Measured values taken from the supplement of paper PMC10981050.
# “And” between values parts separate entries of the source, which are not always exact repeats. Identical values can stand only once.
# Assays:
# Experiment in all cases: cell viability relative to vehicle control; higher = less cytotoxic
# Conditions in all cases: 10 µM
# K562 = tested on: K562
# Procedure, shortened: (§1)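 CRISPR-edited mutant clones and isogenic wild-type clones from four leukaemia lines were screened against Selleck bioactive, kinase and epigenetic probe libraries, with identity-inconsistent compounds excluded. Each compound was acoustically dispensed at a single 10 µM dose into 384-well plates holding 2000 cells in 50 µL medium per well. After 48 h the supernatant was removed and CellTiter-Glo luminescence was read. Viability was expressed as percent of the on-plate vehicle control and analysed in Genedata Screener.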
# MARIMO = tested on: MARIMO
# Procedure, shortened: as §1
# MOLM14 = tested on: MOLM14
# Procedure, shortened: as §1
# OCI-AML2 = tested on: OCI-AML2
# Procedure, shortened: as §1
SMILES,cell viability (K562; SRSF2 genotype: SRSF2 P95H/wt),cell viability (K562; SRSF2 genotype: SRSF2 wt/wt),cell viability (MARIMO; SRSF2 genotype: SRSF2 P95H/wt),cell viability (MARIMO; SRSF2 genotype: SRSF2 wt/wt),cell viability (MOLM14; SRSF2 genotype: SRSF2 P95H/wt),cell viability (MOLM14; SRSF2 genotype: SRSF2 wt/wt),cell viability (OCI-AML2; SRSF2 genotype: P95H/wt),cell viability (OCI-AML2; SRSF2 genotype: wt/wt)
C=C[C@H]1CN2CC[C@]3(C(=O)Nc4ccccc43)[C@@H]2C[C@@H]1/C(=C\OC)C(=O)OC [Corynoxeine],92.3% and 98.1%,97.7%,84.5%,81.1%,93.8%,93.1%,96%,95.4%
C[C@]12CC[C@H](O)C[C@@H]1CC[C@@H]1[C@@H]2CC[C@]2(C)C(=O)CC[C@@H]12,94.7% and 104%,104%,98.9%,108%,98.5%,107%,106%,97.3%
CN1CCN(c2nc3ccccc3nc2Cl)CC1,96.3% and 106%,98.8%,93.1%,103%,105%,109%,107%,102%
CC(=O)O[C@H]1C[C@H](O[C@H]2[C@@H](O)C[C@H](O[C@H]3[C@@H](O)C[C@H](O[C@H]4CC[C@@]5(C)[C@H](CC[C@@H]6[C@@H]5C[C@@H](O)[C@]5(C)[C@@H](C7=CC(=O)OC7)CC[C@]65O)C4)O[C@@H]3C)O[C@@H]2C)O[C@H](C)[C@H]1O[C@@H]1O[C@H](CO)[C@@H](O)[C@H](O)[C@H]1O [Lanatoside C],10.1% and 11.2%,12.5%,14.9%,5.1%,4.2%,0.9%,0.9%,3.5%
CC[C@H](C)[C@@H]([C@@H](CC(=O)N1CCC[C@H]1[C@H](OC)[C@@H](C)C(=O)N[C@H](C)[C@@H](O)c1ccccc1)OC)N(C)C(=O)[C@@H](NC(=O)[C@@H](NC)C(C)C)C(C)C [Monomethyl auristatin E (MMAE)],11.7% and 32%,30.1%,7.27%,8.86%,0.32%,0.5%,0.78%,2.69%
CCC(COC(=O)c1cc(OC)c(OC)c(OC)c1)(c1ccccc1)N(C)C (stereo not given) [Trimebutine],94.7% and 99.7%,97.2%,87.4%,109%,97.9%,104%,92.5%,97.8%
CC(C)OC(=O)[C@H](C)N[P@](=O)(CO[C@H](C)Cn1cnc2c(N)ncnc21)Oc1ccccc1 [Tenofovir Alafenamide (GS-7340)],100% and 106%,97.3%,93.8%,91.2%,87%,90.6%,31.5%,53.6%
C=CC(=C)C [Isoprene],102% and 103%,105%,103%,106%,95.6%,108%,103%,109%
CC(=O)O[C@H]1C[C@@H]2CC[C@@H]3[C@H](CC[C@@]4(C)[C@H]3C[C@H]([N+]3(C)CCCCC3)[C@@H]4OC(C)=O)[C@@]2(C)C[C@@H]1[N+]1(C)CCCCC1 [Pancuronium dibromide],101% and 96.7%,91.6%,96%,99.3%,103%,102%,97.4%,101%
C[C@@H]1CCC=C2C(=O)C[C@H]3OOC(C)(C)[C@H]3[C@]21C [Nardosinone],85.3% and 82.5%,83.5%,84.7%,92.8%,89.8%,91.4%,92.9%,102%
CC(C)=CCCC(C)(O)C1CCC2(C)C1C(O)CC1C3(C)CCC(O)C(C)(C)C3C(OC3OC(CO)C(O)C(O)C3O)CC12C [(20R)-Ginsenoside Rh1],101% and 98.6%,103%,111%,98.8%,115%,107%,107%,108%
C/C=C\c1cc(OC)c(OC)cc1OC [Beta-Asarone],106% and 104%,104%,98%,102%,104%,104%,104%,105%
ClC(Cl)=C(c1ccc(Cl)cc1)c1ccc(Cl)cc1,103% and 96.8%,106%,89.6%,99.1%,96.8%,105%,100%,108%
COc1ccc(C(=O)N2CCCC2=O)cc1 [Aniracetam],105% and 106%,110%,107%,109%,110%,109%,118%,106%
CCN(CC)C(=O)c1ccc(C2=CC3(CCNCC3)Oc3cccc(O)c32)cc1,93.6% and 101%,92.9%,88.9%,98.2%,97.5%,93.4%,97.3%,89%
COc1ccc(C[C@H]2NC[C@H](O)[C@H]2OC(C)=O)cc1 [Anisomycin],4.09% and 9.55%,7.54%,13.6%,6.74%,0.46%,0.44%,3.57%,10.5%
O=c1ccc2ccc3occc3c2o1 [Isopsoralen],105% and 98.7%,105%,100%,101%,108%,110%,103%,97%
CN1C(=O)CCS(=O)(=O)C1c1ccc(Cl)cc1 (stereo not given) [Chlormezanone (Trancopal)],102% and 101%,93.5%,97%,96.7%,93.1%,97.2%,94.1%,95.6%
CCOC(=O)Nc1ccc(NCc2ccc(F)cc2)cc1N [Retigabine],98.5%,97.3%,93.7%,110%,102%,105%,98.5%,110%
CC(C)(C)c1cc(C=C(C#N)C#N)cc(Br)c1O,84.3% and 86.2%,78%,94.2%,99.3%,93.5%,100%,80.5%,89.6%

SMILES,cell viability (K562; SRSF2 genotype: SRSF2 P95H/wt),cell viability (K562; SRSF2 genotype: SRSF2 wt/wt),cell viability (MARIMO; SRSF2 genotype: SRSF2 P95H/wt),cell viability (MARIMO; SRSF2 genotype: SRSF2 wt/wt),cell viability (MOLM14; SRSF2 genotype: SRSF2 P95H/wt),cell viability (MOLM14; SRSF2 genotype: SRSF2 wt/wt),cell viability (OCI-AML2; SRSF2 genotype: P95H/wt),cell viability (OCI-AML2; SRSF2 genotype: wt/wt)
O=C1CCC[C@@H]2[C@H]3CCCN4CCC[C@H](CN12)[C@@H]34 [Sophoridine],104% and 100%,105%,108%,113%,103%,108%,100%,101%
CC(=O)OC(C)(C)/C=C/C(=O)[C@](C)(O)[C@H]1[C@H](O)C[C@@]2(C)[C@@H]3CC=C4[C@H](C[C@H](O)C(=O)C4(C)C)[C@]3(C)C(=O)C[C@]12C [Cucurbitacin B],19.7% and 26.4%,28.1%,8.8%,16.8%,0.7%,0.57%,0.29%,3.38%
CC1CCC2N(C1)CC1C3CC4C(CC(=O)C5CC(O)CCC54C)C3CCC1C2(C)O (stereo not given) [Peiminine],92.5% and 90.8%,86.1%,107%,109%,87%,75.6%,46.2%,58.8%
"C/C(=C\c1csc(C)n1)[C@@H]1C[C@@H]2O[C@]2(C)CCC[C@H](C)[C@H](O)[C@@H](C)C(=O)C(C)(C)[C@@H](O)CC(=O)O1 [Patupilone (EPO906, Epothilone B)]",29% and 37%,39.4%,7.88%,6.51%,8.36%,2.95%,6.03%,11.7%
CC(C)c1ccc2c(c1O)CC[C@H]1C3=C(CC[C@]21C)C(=O)OC3 [Triptophenolide],70.5% and 80.3%,79.5%,70.3%,62.5%,99.4%,92%,49%,61.7%
COc1cc2c3c(c1OC)-c1ccccc1C[C@H]3N(C)CC2 [Nuciferine],102% and 108%,102%,102%,108%,102%,104%,96.3%,106%
CC(O)(CS(=O)(=O)c1ccc(F)cc1)C(=O)Nc1ccc(C#N)c(C(F)(F)F)c1 (stereo not given) [Bicalutamide (Casodex)],95.5% and 101%,106%,95.4%,102%,98.7%,98.8%,93.8%,91.8%
CCNC(=O)C[C@@H]1N=C(c2ccc(Cl)cc2)c2cc(OC)ccc2-n2c(C)nnc21,72.5% and 71.1%,73.3%,38.9%,41.3%,30%,28.7%,24.7%,37.5%
C/C=C(\C)C(=O)N[C@@H](c1ccccc1)[C@@H](O)C(=O)O[C@H]1C[C@@]2(O)[C@@H](OC(=O)c3ccccc3)[C@@H]3[C@]4(OC(C)=O)CO[C@@H]4C[C@H](O)[C@@]3(C)C(=O)[C@H](OC(C)=O)C(=C1C)C2(C)C [Cephalomannine],22.2% and 39.2%,31%,7.43%,5.47%,9.27%,2.7%,7.08%,10.9%
CC1=C[C@@H]2C(=O)[C@]3(C=C(C)[C@H](O)[C@@]3(O)[C@@H]1O)[C@H](C)C[C@@H]1[C@H]2C1(C)C [20-Deoxyingenol],79.4% and 65.6%,65.1%,76.2%,100%,39.8%,14.8%,18.2%,52%
COC1=C[C@@H]2[C@@H]3Cc4ccc(OC)c(O)c4[C@]2(CCN3C)CC1=O [Sinomenine (Cucoline)],103% and 95.1%,90.5%,97.9%,96.2%,89.9%,97.3%,95%,97.8%
C[C@]12CC[C@H]3[C@@H](CCC4=CC(=O)C=C[C@@]43C)[C@@H]1CC[C@@H]2O [Boldenone],99.7% and 103%,110%,101%,104%,105%,110%,113%,111%
CCC12C=CCN3CC[C@@]4(c5ccc(OC)cc5N(C)[C@H]4[C@@](O)(C(=O)OC)[C@@H]1OC(C)=O)[C@@H]32 (stereo not given in full) [Vindoline],96.8% and 99.8%,99.4%,101%,107%,105%,105%,103%,116%
Nc1nc(N)nc(N)n1 [Melamine],93% and 95.7%,90%,94.3%,99%,90.1%,94.4%,95.2%,97.8%
CCCC[N+]1(C)[C@@H]2CC(OC(=O)[C@H](CO)c3ccccc3)C[C@H]1[C@@H]1O[C@@H]12 (stereo not given in full) [Butylscopolamine bromide (Scopolamine butylb],108% and 95.5%,97.8%,102%,110%,97.5%,103%,94.3%,105%
CN(C)C(=O)Oc1ccc[n+](C)c1 [Pyridostigmine Bromide (Mestinon)],93.7% and 96.7%,95.9%,93.5%,98.7%,96.6%,94.3%,93.2%,97%
C=CCCCCCCCCC(=O)O[C@H]1CC[C@H]2[C@@H]3CCC4=CC(=O)C=C[C@]4(C)[C@H]3CC[C@]12C [Boldenone Undecylenate],100% and 92.8%,95.7%,86%,89.2%,57.4%,26.7%,38.1%,36.7%
CC(C)(C)[C@]1(O)CC2OC(=O)CC23C(=O)OC2OC(=O)[C@H](O)C231 (stereo not given in full) [Bilobalide],108% and 105%,98%,96.9%,116%,104%,104%,98.1%,109%
O=c1cccc2n1C[C@@H]1CNC[C@H]2C1 [Cytisine],107% and 100%,92.9%,93.3%,107%,97.7%,102%,94.3%,104%
Cl[TeH]1(Cl)(Cl)OCCO1.N,86.8% and 76.3%,75%,78%,83.5%,71.3%,74.3%,76.1%,84.1%
